Compounds without any hit were thinned out: in the full panel of roughly 83,000, 20% have a hit.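 A percent growth of 40 corresponds to 60% growth inhibition; 0 means no net growth; -100 means all cells died. Active threshold: below 10.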 Unmarked numbers belong to inactive results. Activity calls are given as the source filed them.

In this assay the test system is HL-60(TB) leukemia. Kind of assay: NCI-60 one-dose screen, 48 h (100 = growth as untreated, 0 = no growth, -100 = all killed). The settings on record: 10 µM unless noted.
Consider `C=C1CC[C@@H]2[C@@](C)(CCC[C@]2(C)C(=O)O)[C@@H]1CC[C@H](CO)CCO`, for which the growth is 93.7%.
Next, `CC(C)CC1NC(C)(C)CO1` (stereo not given): 133%.
Regarding `C=C1CC2(OC1=O)C(=O)N(C)c1ccc(I)cc12` (stereo not given), the growth is -56.5% (active).
Consider `Cc1ccc(C2=NN(c3ccc(S(C)(=O)=O)cc3)C(=O)CC2)cc1`, for which the growth was -12% (active).
As for `CN(C)CCNC(=O)c1cccn2c(=O)c3cc4ccccc4cc3nc12`, the growth was -38.5% (active).
`c1ccc(Cc2cccc[n+]2C(c2ccccc2)c2ccccc2)cc1`: the growth is 4.63% (active).
As for `Nc1cc(Cl)c(S(N)(=O)=O)cc1S(N)(=O)=O`, the growth is 104%.
For `CCCC(=O)c1cccs1`, the growth was 87.9%.
With `COc1cc(-c2cc3ncccc3c3nc(OCCN(C)C)c4cccnc4c23)cc(OC)c1OC`, the growth was 36.9%.
As for `N=C(N)c1ccc(-c2ccc(-c3cc(Cl)cc(Cl)c3)o2)nc1`, the figure is -74.7% (active); as for `COc1ccc(C/C(C)=C(\c2ccc(Cl)cc2)c2ccc(OCCCN(C)C)cc2)cc1`, 69.9%.
Next, `C/C(=N\N1CC(=O)NC1=O)c1ccc([N+](=O)[O-])o1`: 62.7%.
For the compound `O=C1/C(=C/c2ccccc2F)CN(C(=O)C(Cl)Cl)C/C1=C\c1ccccc1F`, the growth is -30.7% (active).
As to `Cc1cccc(-c2nnc(SCC(=O)Nc3ncc(Cc4ccccc4)s3)n2N2C(=O)CSC2=S)c1`, the growth is 97.8%.
Consider `COc1ccc(Cn2cc(C(=O)N=Nc3c(O)[nH]c4c(Cl)cccc34)nn2)cc1`, for which the growth was 97.4%.
As to `COc1cc(-c2nc(C(=O)Nc3ccc(C)cc3)nn2-c2ccc(F)c(F)c2)cc(OC)c1OC`, the growth is 100%.
Consider `CCOC(=O)CC1CSC(c2cccc(Cl)c2)=N1` (stereo not given), for which the growth is 98.8%.
As to `O=C1CCCCN1c1ccc(C2=NCCCN2)cc1`, the growth was 70.7%.
Next, `O=C1CC(c2ccsc2)c2snc(-c3ccc(Cl)cc3)c2N1` (stereo not given): 12.9%; `CCN(CC)CCOC(=O)N1c2ccccc2Sc2ccccc21`: 88.1%; `Cc1cc(C(C)(C)CC(C)(C)C)ccc1OCCOCC[N+](C)(C)Cc1ccccc1`: -67.1% (active).
As to `COc1ccc(-c2nc(-c3ccccc3)c(-c3ccccc3)n2C2CC2)cc1OC1CCCCC1`, the growth was 30%.
Turning to `O=c1nc2sc3nc4ccccc4cc3cc-2s1`, the growth is 99%.
In the case of `COc1c(C(C)=O)c(OCCCCOc2c(C(C)=O)c(OC)c3ccoc3c2OC)c(OC)c2occc12`, the growth is 57.4%.
`COc1ccc(/C=N/OCC(O)CNCc2ccccc2)cc1OC1CCCC1` (stereo not given): the growth is 105%.
As for `COC(=O)c1ccc2c(c1)n(Cc1ccc3ccccc3c1)c[n+]2Cc1ccc2ccccc2c1`, the growth is -18.8% (active).
Take `N=C(N)c1ccc(OCCCCCCCCCCOc2ccc(C(=N)N)cc2)cc1`: the growth is -70.1% (active).
As to `CCN1CCN(c2cc(C)nc(N(CCNc3ccnc4cc(Cl)ccc34)Cc3ccc4c(c3)OCO4)n2)CC1`, the growth is -61.8% (active).
Next, `C[C@]12O[C@H]1[C@H](O)c1c(cc(O)c3c1C(=O)c1cccc(O)c1-3)C2=O`: 100%.
Regarding `C#CC#CC#CC#CC#CC#CC#CC#CC[C@H]1OC[C@@H](COC(=O)O[C@@H](C(=O)O[C@H]2C[C@@]3(O)[C@@H](OC(=O)c4ccccc4)[C@@H]4[C@]5(OC(C)=O)CO[C@@H]5C[C@H](O)[C@@]4(C)C(=O)[C@H](OC(C)=O)C(=C2C)C3(C)C)[C@@H](NC(=O)c2ccccc2)c2ccccc2)O1`, the growth is 6.5% (active).
Take `COc1ccc(C(=O)/C(=N/Nc2ccccc2)c2ccc(OC)cc2)cc1`: the growth was 88.4%.
In the case of `O=C(CNCCO)Nc1ccc2ncnc(Nc3ccc(OCc4cccc(F)c4)c(Cl)c3)c2c1`, the growth was 86.9%.
As for `O=C(O)c1cccc2c1Cc1cc([N+](=O)[O-])ccc1-2`, the growth is 120%.
`O=c1[nH]c2cc(Cl)c(Cl)cc2n2cc3ncccc3c12`: the growth was 65.5%.
With `Cn1c(=O)c2nc(SCc3ccccc3)n(C)c2n(C)c1=O`, the growth is 92.3%.
As for `Cc1cc2oc(=O)cc(CP(=O)(O)O)c2cc1O`, the figure is 111%; as for `COc1cccc2c1C(=O)c1c(O)c3c(c(O)c1C2=O)CC(O)(/C(C)=N/NC(=O)CCCCC(=O)N/N=C(\C)C1(O)Cc2c(O)c4c(c(O)c2C(OC2CC(N)C(O)C(C)O2)C1)C(=O)c1c(OC)cccc1C4=O)CC3OC1CC(N)C(O)C(C)O1` (stereo not given), -9.19% [5 µM] (active); as for `COc1cc(/C=N/OC(=O)Nc2ccccc2)cc(OC)c1OC`, 99.2%.
With `Nc1c(C(=O)c2ccc(Cl)s2)sc2nc3c(cc12)CCCC3`, the growth was 106%.
Turning to `Cc1ccc(-c2csc(N)n2)cc1`, the growth is 112%.

For the origin of these results see PubChem BioAssay (NCI).
